CYP2C19 inh: blockers of cytochrome P450 2C19 activity – biochemical, luminescence, ADME assay, primary screen; P33261; CYP2C19 Supersomes, luciferin-H EGE luminescence, 30 min; inhibition, % at 5 µM; 96,000 tested, 21% active;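 active means CYP2C19 inhibition above a set limit at 5 µM in the primary screen, cut at about 50% in these data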;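 further: plate controls were negative control wells for no effect and 2.5 mM tranylcypromine positive control for full effect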
CYP2C19 act: human CYP2C19 activators, primary screen, biochemical, luminescence. 96,000 tested, under 10 active. recombinant CYP2C19, luciferin-H EGE luminescence; stronger effect = higher value; 0 = fully inhibited enzyme, 1 = untreated enzyme. activation factor at 5 µM. AID 1025, 2008;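 active means activation factor of at least 2 at 5 µM in the primary screen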;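 further: 0 = wells with 2.5 mM tranylcypromine and 1 = vehicle-only wells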
CYP2C9 inh: blockers of cytochrome P450 2C9 activity – biochemical, luminescence, ADME assay, primary screen | AID 777, 2007 | P11712 | inhibition, % at 5 µM | 96,000 tested, 20% active | CYP2C9 Supersomes, luciferin-H conversion;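 active means blocking of liver enzyme CYP2C9 beyond about 50% at 5 µM, limit read from the data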
Target sequence (P11712 whole entry, looked up): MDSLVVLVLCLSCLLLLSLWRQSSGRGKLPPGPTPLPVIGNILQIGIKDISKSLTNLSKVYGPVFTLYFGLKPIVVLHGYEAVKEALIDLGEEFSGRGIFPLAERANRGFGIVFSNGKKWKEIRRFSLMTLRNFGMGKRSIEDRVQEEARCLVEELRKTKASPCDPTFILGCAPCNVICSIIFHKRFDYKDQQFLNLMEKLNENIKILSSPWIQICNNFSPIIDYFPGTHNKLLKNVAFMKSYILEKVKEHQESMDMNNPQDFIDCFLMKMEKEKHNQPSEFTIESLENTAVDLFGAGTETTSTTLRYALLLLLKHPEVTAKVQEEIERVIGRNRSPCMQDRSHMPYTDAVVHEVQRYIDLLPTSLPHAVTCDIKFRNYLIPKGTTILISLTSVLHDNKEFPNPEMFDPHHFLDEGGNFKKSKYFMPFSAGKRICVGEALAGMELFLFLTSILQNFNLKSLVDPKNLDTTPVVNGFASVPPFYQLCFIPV
CYP2C9 activ: human CYP2C9 activators, primary screen, biochemical, luminescence; Cytochrome P450 2C9 (Homo sapiens), P11712; recombinant CYP2C9, luciferin-H conversion; stronger effect = higher value; factor 1 = untreated enzyme, 0 = blocked; activation factor at 5 µM; 96,000 tested, 1.4% active;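 active means activation factor of 2 or more for CYP2C9 at a 5 µM dose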;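 further: 0 = sulfaphenazole-blocked wells and 1 = vehicle-only wells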
Cav32 inh: Cav3.2 calcium influx blockers – cell-based, Fluo-4 calcium fluorescence, FDSS, MLSMR library, primary screen; Voltage-dependent T-type calcium channel subunit alpha-1H (Homo sapiens), O95180; Cav3.2-expressing cells; stronger effect = lower value; B-score at 10 µM; 100,000 tested, 4% active;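 active means single-dose well whose peak fluorescence ratio is a statistical outlier from its plate by either plate-standardised score or position-corrected B-score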
Numbers without * were called inactive; x = no result given. Sampled rows, rich in hits. Any-hit rate of the full collection: about 27%.

SMILES	CYP2C19 inh	CYP2C19 act	CYP2C9 inh	CYP2C9 activ	Cav32 inh
FC(F)(F)c1cc(-c2cccs2)nc(-n2cc(Cl)cn2)n1	-6	1.1	29	0.7	-2.1
COc1cc2[nH]c3c(N4CCN(c5ccc(Cl)cc5)CC4)ncnc3c2cc1OC	4	1	6	0.9	1.3
O=C1C2ON(c3ccccc3)C(c3ccncc3)C2C(=O)N1c1ccc(N2CCOCC2)cc1 (stereo unspecified)	26	0.7	45	0.6	0.14
CC(C)(C)NS(=O)(=O)c1ccc(CCC(=O)Nc2ccc3c(c2)OCO3)cc1	58*	0.4	94*	0.1	0.32
CCOc1ccc(CCNC(=O)C2CCN(S(=O)(=O)N3CCOCC3)CC2)cc1OCC	-7	1.1	-12	1.1	-0.39
CN(Cc1ccccc1)C(=O)CSc1nnc(-c2ccco2)n1-c1ccccc1	23	0.8	18	0.8	-0.26
Cc1cccc(-c2nnc(-c3cccc(NC(=O)Cc4cccs4)c3)o2)c1	72*	0.3	65*	0.4	-3.2
CCCN1Cc2cccc(C(=O)NCc3cccs3)c2C1=O	73*	0.3	52*	0.5	-0.81
COC(=O)Cc1c[nH]c2cccc(OCC(O)CN(Cc3ccc([N+](=O)[O-])cc3)C(C)(C)C)c12 (stereo unspecified)	15	0.8	34	0.7	-6.4*
CN1CCc2c(sc3c2C(=O)NC(c2ccco2)N3)C1 (stereo unspecified)	-3	1	-5	1	-0.46
CN1C(=O)CC(N2CCN(c3ccc(Cl)c(Cl)c3)CC2)C1=O (stereo unspecified)	47	0.5	17	0.8	-0.1
COc1ccc(-n2c(C)cc(C(=O)COC(=O)Cn3cnc4ccccc43)c2C)cc1	11	0.9	6	0.9	-2.2
Cc1cc(C)c(NC(=O)CC(C)(C)C)c(Cl)c1	2	1	3	1	0.7
c1ccc2c(CCNc3ncnc4nc[nH]c34)cccc2c1	x	x	x	x	0.31
CCOc1ccc(CN(C)CC(=O)c2c(N)n(Cc3ccccc3)c(=O)n(CC)c2=O)cc1OC	-16	1.2	-31	1.3	1.2
CCCS(=O)(=O)N1CCCC(C(=O)NCCN2CCC(Cc3ccccc3)CC2)C1 (stereo unspecified)	24	0.8	65*	0.4	0.61
CC(C)(C)C(=O)NCCN1CCN(C(=O)C(C)(C)C)CC1	x	x	x	x	0.58
COc1ccc(N2C(=O)NC(NC(=O)c3ccncc3)(C(F)(F)F)C2=O)cc1 (stereo unspecified)	35	0.6	55*	0.4	-0.6
COc1ccc(C)cc1C(=O)C1CC(C(=O)O)C(C)(C)C1C (stereo unspecified)	5	0.9	21	0.8	0.92
CC(=O)Cn1c(N2CCC(Cc3ccccc3)CC2)nc2c1c(=O)[nH]c(=O)n2C	50*	0.5	16	0.8	1.6
O=C(c1ccc(Cl)c(S(=O)(=O)Nc2ccc(F)cc2)c1)N1CCN(c2ccccn2)CC1	67*	0.3	70*	0.3	-1.6
CN1CCN(C(=O)Cn2c(=O)oc3cc(S(=O)(=O)NCc4ccccc4)ccc32)CC1	13	0.9	50*	0.5	0.54
Cc1ccccc1OCCNC(=O)CNC(=O)c1ccccc1O	43	0.6	42	0.6	-1.5
COc1ccccc1C(c1nnnn1C(C)(C)C)N1CCCCCC1 (stereo unspecified)	52*	0.5	77*	0.2	-2
O=C1C2ON(c3ccccc3)C(c3ccncc3)C2C(=O)N1c1ccc(Br)cc1 (stereo unspecified)	100*	0	99*	0	-0.25
SMILES	CYP2C19 inh	CYP2C19 act	CYP2C9 inh	CYP2C9 activ	Cav32 inh
CN(C)Cc1nc2ccccc2c(=O)n1Cc1nc(C(C)(C)C)cs1	82*	0.2	93*	0.1	-0.69
COC(=O)c1sccc1NC(=O)CSc1ccccc1NS(=O)(=O)c1ccccc1Cl	4	1	87*	0.1	-4.3*
COc1cc(OC)cc(C(=O)N2CCN=C2SCc2cccnc2)c1	100*	0	90*	0.1	0.008
Cc1c(C#N)c(N=CN(C)C)c(C(=O)c2ccc(Br)cc2)n1-c1ccc(Cl)cc1	23	0.8	49	0.5	-2.4
O=C(c1cnn2cccnc12)N1CCN(Cc2ccc3c(c2)OCO3)CC1	12	0.9	-4	1	1.2
CN(C)c1ccc(-c2nc3ccccc3n2C)cc1	56*	0.4	33	0.7	0.11
CCc1nc(SCC(=O)c2cc(C)ccc2C)n[nH]1	32	0.7	-60	1.6	0.078
C=CCNc1cnn(CC(C)=O)c(=O)c1Br	7	0.9	-5	1	0.3
COc1cc(NC(=O)N[C@H](C(=O)O)C(C)C)cc(OC)c1	2	1	-8	1.1	0.17
CCOC(=O)c1cnc2c(C)cccc2c1NCc1ccco1	47	0.5	49	0.5	1.5
